From PubChem BioAssay AID1159580 (chemical genetic matrix, 2015)
Where “and” joins values, the source holds several entries; their conditions need not be identical. Identical values can stand only once. The whole screen tested about 5,500 compounds, of which about 2,000 (36%) were called active. Roughly 18% stayed inconclusive and do not appear here. No stated cut-off is given here; in the data, active means normalized growth mostly below about 0.91 (no sharp cut-off); inconclusive means no clear call, values can overlap the other calls; inactive means mostly above about 0.92. This is one part of the list.

Test: chemical genetic growth profiling, strain panel (AID 1159580);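 further: tested at 20 µM; growth read once vehicle control cultures reached saturation at 30 °C; 1 = growth at the plate median or of vehicle wells; lower values mean less growth of the strain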
Conditions: S. cerevisiae deletion strains, growth OD

Measured: normalized growth

O=C(O)[C@H](O)[C@@](O)(Cc1ccc(O)cc1)C(=O)O
inactive: locus YAL013W, strain DEP1, hits give low values 1.04 | locus YAL021C, strain ccr4, hits give low values 1 | locus YAL026C, strain drs2, hits give low values 1 | locus YAL030W, strain snc1, hits give low values 1.01 | locus YBL061C, strain skt5, hits give low values 1.01 | locus YBR009C, strain hhf1, hits give low values 1.01 | locus YBR021W, strain FUR4, hits give low values 1.02 | locus YBR023C, strain chs3, hits give low values 1.02 | locus YBR171W, strain sec66, hits give low values 1.02 | locus YBR229C, strain ROT2, hits give low values 1.02 | locus YBR231C, strain swc5, hits give low values 1.01 | locus YBR279W, strain paf1, hits give low values 1.01 | locus YCL011C, strain gbp2, hits give low values 1.01 | locus YCL016C, strain dcc1, hits give low values 1.02 | locus YCL029C, strain bik1, hits give low values 1.02 | locus YCL061C, strain MRC1, hits give low values 1.02 | locus YCL069W, strain vba3, hits give low values 1 | locus YCR088W, strain abp1, hits give low values 1.01 | locus YDL005C, strain med2, hits give low values 0.996 | locus YDL035C, strain GPR1, hits give low values 1.06 | locus YDL040C, strain nat1, hits give low values 1 | locus YDL074C, strain BRE1, hits give low values 1.06 | locus YDL101C, strain DUN1, hits give low values 1.03 | locus YDL134C, strain PPH21, hits give low values 1.02 | locus YDL185W, strain tfp1, hits give low values 0.992 | locus YDL192W, strain arf1, hits give low values 1.03 | locus YDR001C, strain nth1, hits give low values 1.02 | locus YDR069C, strain doa4, hits give low values 1.01 | locus YDR101C, strain arx1, hits give low values 1.02 | locus YDR137W, strain rgp1, hits give low values 1.03 | locus YDR159W, strain sac3, hits give low values 1 | locus YDR162C, strain NBP2, hits give low values 1.06 | locus YDR195W, strain ref2 0.989 | locus YDR297W, strain sur2, hits give low values 1.01 | locus YDR318W, strain mcm21, hits give low values 1.01 | locus YDR334W, strain swr1, hits give low values 1.01 | locus YDR335W, strain msn5, hits give low values 1 | locus YDR388W, hits give low values 1 | locus YDR392W, strain spt3, hits give low values 0.976 | locus YDR502C, strain sam2, hits give low values 0.995 | locus YEL003W, strain gim4, hits give low values 0.999 | locus YEL037C, strain rad23, hits give low values 1 | locus YEL061C, strain CIN8 (second series), hits give low values 0.999 | locus YER015W, strain faa2, hits give low values 1 | locus YER016W, strain bim1, hits give low values 1 | locus YER110C, hits give low values 0.992 | locus YER111C, strain swi4, hits give low values 1 | locus YER155C, strain BEM2 (second series), hits give low values 1.01 | locus YER155C, strain BEM2, hits give low values 1.01 | locus YER167W, strain BCK2, hits give low values 1.02 | locus YFR010W, strain ubp6, hits give low values 1.01 | locus YGL078C, strain dbp3, hits give low values 1.01 | locus YGL086W, strain mad1, hits give low values 1.01 | locus YGL167C, strain pmr1, hits give low values 1.01 | locus YGL173C, strain kem1, hits give low values 1.02 | locus YGL227W, strain vid30, hits give low values 1.01 | locus YGL240W, strain doc1, hits give low values 1.01 | locus YGL248W, strain PDE1, hits give low values 1.03 | locus YGL253W, strain hxk2, hits give low values 1.01 | locus YGR078C, strain PAC10, hits give low values 1.03 | locus YGR135W, strain pre9, hits give low values 0.987 | locus YGR252W, strain gcn5, hits give low values 0.966 | locus YHR013C, strain ard1, hits give low values 1.02 | locus YHR027C, strain rpn1, hits give low values 1.02 | locus YHR030C, strain SLT2, hits give low values 1.02 and 1.01 | locus YHR079C, strain IRE1 (second series), hits give low values 1 | locus YHR079C, strain IRE1, hits give low values 1 | locus YHR094C, strain hxt1, hits give low values 0.999 | locus YHR129C, strain ARP1, hits give low values 1.02 | locus YHR142W, strain chs7, hits give low values 1.02 | locus YHR200W, strain rpn10, hits give low values 0.996 | locus YIL066C, strain RNR3, hits give low values 1.04 | locus YIL073C, strain SPO22, hits give low values 1.05 | locus YIL125W, strain kgd1, hits give low values 1.02 | locus YIR030C, strain dcg1, hits give low values 1 | locus YJL092W, strain hpr5, hits give low values 1.02 | locus YJL095W, strain BCK1 (second series), hits give low values 1.01 | locus YJL095W, strain BCK1, hits give low values 1.05 and 1.01 | locus YJL115W, strain asf1, hits give low values 0.997 | locus YJL129C, strain trk1, hits give low values 1.03 | locus YJL134W, strain LCB3, hits give low values 1.02 | locus YJL154C, strain vps35, hits give low values 1 | locus YJL164C, strain tpk1, hits give low values 1.01 | locus YJL166W, strain qcr8, hits give low values 1.01 | locus YJL168C, strain set2, hits give low values 1 | locus YJL187C, strain SWE1 (second series), hits give low values 1.04 | locus YJL187C, strain SWE1, hits give low values 1.01 | locus YJR043C, strain POL32, hits give low values 1.06
